PubChem BioAssay
Where “and” joins values, the source holds several entries; their conditions need not be identical. Equal values may be shown once. Calls of active or inactive are those of the source.

What was measured:
Albumin (Bos taurus) = Albumin (Bos taurus) (UniProt P02769); assay: compounds binding labelled BSA control protein – biochemical, small-molecule microarray, Alexa647 label, 635/667 nm fluorescence, artefact control for SMM control protein annotation, profiling panel (AID 1118); conditions: BSA-A647 binding, fluorescence 635 nm, higher = more signal;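 further: score merges 667 nm emission intensity and signal-to-noise per printed compound spot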
Albumin (Bos taurus), sequence (P02769 whole entry, looked up): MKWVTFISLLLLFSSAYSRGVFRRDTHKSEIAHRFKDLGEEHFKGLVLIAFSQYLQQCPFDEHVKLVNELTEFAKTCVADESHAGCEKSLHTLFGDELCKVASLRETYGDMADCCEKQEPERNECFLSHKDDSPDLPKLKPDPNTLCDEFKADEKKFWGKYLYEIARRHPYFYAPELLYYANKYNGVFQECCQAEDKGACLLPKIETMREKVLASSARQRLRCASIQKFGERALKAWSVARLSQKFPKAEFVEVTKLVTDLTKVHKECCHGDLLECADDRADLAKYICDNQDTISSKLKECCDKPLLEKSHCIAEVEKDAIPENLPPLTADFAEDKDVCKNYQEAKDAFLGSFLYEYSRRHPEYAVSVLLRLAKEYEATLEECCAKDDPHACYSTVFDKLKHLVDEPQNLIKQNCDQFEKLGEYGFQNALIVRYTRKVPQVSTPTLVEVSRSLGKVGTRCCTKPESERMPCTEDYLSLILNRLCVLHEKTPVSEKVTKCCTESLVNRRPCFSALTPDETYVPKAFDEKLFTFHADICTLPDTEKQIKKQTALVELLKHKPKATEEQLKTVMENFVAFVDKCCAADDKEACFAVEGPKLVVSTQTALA

[1] = probe aXIP binding to arrayed compounds – biochemical, NeuroSMM set, 635/667 nm fluorescence, primary screen (AID 1119); conditions: small-molecule microarray, higher = more signal, called active from +8 up or from −8 down;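 further: probe is the protein aXip251-270 applied at 1 µg/mL to compound-printed slides; binding of probe to printed compounds measured as 667 nm fluorescence plus signal to noise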
[2] = probe aNOTCH3 binding on compound microarray – biochemical, small-molecule microarray, 635/667 nm fluorescence, primary screen (AID 1120); conditions: higher = more signal;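 further: probe is a biotin-tagged antibody raised against NOTCH3 rather than NOTCH3 protein; score merges spot fluorescence near 667 nm with spot signal to noise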
[3] = probe aNOTCH2 binding on compound microarray – biochemical, small-molecule microarray, 635/667 nm fluorescence, primary screen (AID 1121); conditions: higher = more signal;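 further: score merges feature fluorescence read at 667 nm with its signal to noise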
[4] = target: Carbonic anhydrase 2 (Homo sapiens) (UniProt P00918); assay: compounds binding carbonic anhydrase 2 – biochemical, small-molecule microarray, Alexa647-labelled CAII, profiling panel (AID 1122); conditions: CAII-A647 binding fluorescence, higher = more signal
[5] = COS7 lysate on small-molecule microarray, probe aHis, 635 nm (AID 1123); conditions: COS7 cell lysate, fluorescence, higher = more signal;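 further: z-score combines 667nm fluorescence intensity with signal-to-noise per printed compound spot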
[6] = probe aLAP1 signal on lysate-treated microarray – cell lysate, small-molecule microarray, COS7 lysate, primary screen (AID 1124); conditions: probe aLAP1, fluorescence, higher = more signal;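 further: lysate comes from COS7 cells expressing LAP1 and is applied at 0.3 µg/mL; score merges spot fluorescence near 667 nm with signal-to-noise over triplicate slides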
Sam68 (KHDRBS1) = assay: compounds binding KHDRBS1 protein – biochemical, small-molecule microarray, 635 nm fluorescence, primary screen (AID 1125); conditions: higher = more signal;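 further: score merges 667 nm channel intensity with signal to noise over triplicate slides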
[7] = system: Chordin-like protein 2 (CHRDL2); assay: compounds binding chordin-like 2 – biochemical, small-molecule microarray, 635 nm fluorescence, primary screen (AID 1126); conditions: fluorescence 635 nm, higher = more signal;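 further: printed compound slides probed with Chrdl2 protein at 4 µg/mL for 1 h at 4 C; score merges 667 nm emission intensity with signal to noise over three replicate slides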
[8] = target: Concanavalin-A (Canavalia ensiformis) (UniProt P02866); assay: compounds binding concanavalin A lectin – biochemical, small-molecule microarray, Alexa647 label, 635 nm, artefact control for SMM control protein annotation, primary screen (AID 1127); conditions: ConA-A647 binding fluorescence, higher = more signal;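 further: z combines 667 nm emission intensity with signal-to-noise across three replicate slides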
Concanavalin-A (Canavalia ensiformis), sequence (P02866 whole entry, looked up): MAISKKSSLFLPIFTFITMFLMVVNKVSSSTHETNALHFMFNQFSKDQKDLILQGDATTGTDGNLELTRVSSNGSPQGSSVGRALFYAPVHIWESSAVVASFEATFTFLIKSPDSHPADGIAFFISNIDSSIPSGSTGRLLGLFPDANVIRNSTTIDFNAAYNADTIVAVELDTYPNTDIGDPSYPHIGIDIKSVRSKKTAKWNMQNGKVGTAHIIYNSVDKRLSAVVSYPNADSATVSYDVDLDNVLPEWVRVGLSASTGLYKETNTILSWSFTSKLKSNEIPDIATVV

SMILES	composite z-score (Albumin (Bos taurus))	composite Z-score [1]	composite z-score [2]	composite z-score [3]	composite z-score [4]	composite z-score [5]	composite z-score [6]	composite z-score (Sam68 (KHDRBS1))	composite z-score [7]	composite z-score [8]
COC(=O)C1=C(C)N(Cc2ccccc2)[C@]23O[C@](C(=O)OC)(C(=O)N2[C@@H]1c1ccccc1)[C@H]1CCCC(=O)[C@H]13	-0.0265 and -0.0851	-0.138 (inactive) and -0.0964 (inactive)	0.19 and -0.136	-0.0116 and -0.0649	0.311 and -0.0597	0.685 and -0.0027	0.26 and -0.0668	0.174 and 0.227	0.228 and 0.551	1 and 0.279
C=CCN(CCCC)C(=O)C1N(CCOCCO)C(=O)C2C(C(=O)O)C3C=CC21O3 (stereo not given)	-0.994 and -2.32	0.0673 (inactive) and 0.289 (inactive)	-0.372 and -0.457	-0.211 and -0.185	1.01 and 0.811	0.806 and -0.742	0.675 and 0.0426	-1.11 and -1.43	-1.67 and -1.1	-0.268 and -1.9
C=CCN(C(=O)C1N(CCOCCO)C(=O)C2C(C(=O)O)C3C=CC21O3)c1ccc(OC)cc1 (stereo not given)	-0.0638 and -1.17	-0.598 (inactive) and -0.613 (inactive)	-0.421 and -0.459	-0.211 and -0.143	0.797 and 0.959	-0.39 and 0.89	1.39 and 0.112	-1.5 and -2.25	-2.17 and -3.32	-2.82 and -1.96
Cc1ccc(S(=O)(=O)N[C@H]2COC(=O)[C@@H](Cc3ccccc3)NC(=O)[C@@H](C)COC(=O)CC=C[C@@H]2C)cc1	-0.92 and -0.489	0.103 (inactive) and 0.304 (inactive)	-0.279 and -0.132	-0.162 and -0.185	-0.363 and 0.129	-0.902 and 0.614	-0.221 and -0.16	-0.309 and 0.663	0.748 and 0.691	0.117 and 0.0745
CO[C@H]1COC(=O)CC=C[C@H](C)[C@H](OC)COC(=O)[C@@H](C)COC(=O)CC=C[C@@H]1C	-0.774 and -0.721	0.606 (inactive) and -0.054 (inactive)	-0.0984 and -0.0932	-0.153 and -0.14	-0.173 and -0.455	-0.315 and -0.798	-0.497 and -0.561	0.467 and 0.0015	1.16 and 0.85	-0.413 and -1.52
COC(=O)[C@@]1(Cc2ccc(OC)cc2)[C@H]2c3cc(C(=O)N(C)C)n(Cc4ccc(O)c(OC)c4)c3C[C@H]2CN1C(=O)c1ccccc1	1.03 and 0.843	-0.0164 (inactive) and -0.483 (inactive)	0.359 and 0.68	0.357 and 0.124	0.893 and 0.406	1.81 and 2.81	1.17 and 0.341	0.725 and 1.22	-1.12 and -0.44	0.311 and 0.836
C[C@@]1([C@@H](NC(=O)Cc2ccccc2)c2ccc(-c3ccccc3)cc2)C[C@H]1C1CCCCC1	0.895 and 0.715 and 0.978	1.18 (inactive) and 0.111 (inactive) and 0.428 (inactive)	0.767 and 1.49 and -0.137	0.24 and 0.797 and -0.324	0.426 and 0.62 and 0.464	0.0877 and 1.59 and 2.69	0.566 and 1.22 and 0.475	0.158 and 0.69 and 1.33	0.261 and -0.0345 and -0.954	0.956 and 0.166 and 1.12
C=CC[C@H](O)c1ccc(OCCO)cc1	0.787 and -0.0212	-0.745 (inactive) and 0.156 (inactive)	-0.382 and -0.319	-0.169 and -0.296	0.725 and 0.843	-0.263 and -1.45	-0.22 and -0.782	-0.769 and -2.69	-0.978 and 0.193	-1.3 and -1.2
